# This is part of a sample that, as a whole, favours compounds with a hit. Of some 79,000 tested, about 15% had one in any assay. Unmarked numbers belong to inactive results. Activity calls are given as the source filed them. No stated cut-off is given here; in the data, active means growth inhibition above about 70%; inactive means the rest.
# Legend:
# [1] = NCI Yeast Anticancer Drug Screen. Data for the rad52 strain (AID 147);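 further: 0% = growth of vehicle-treated control cultures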; details: S. cerevisiae rad52 mutant growth inhibition, hits give high values
# In short: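 Growth of repair-deficient yeast cells was compared between compound-treated and vehicle-treated cultures to give percent inhibition.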
# [2] = NCI Yeast Anticancer Drug Screen. Data for the wt1 strain (AID 149);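 further: 0% = growth of vehicle-treated wt1 cultures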; details: S. cerevisiae wt1 strain (SPY 50644) growth inhibition, hits give high values
# In short: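 Each compound is tested on wt1 yeast and the loss of growth versus vehicle gives the inhibition value.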
# [3] = NCI Yeast Anticancer Drug Screen. Data for the rad50EPP+ strain (AID 151);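 further: 0% = growth of vehicle-treated control cultures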; details: S. cerevisiae rad50 mutant strain, hits give high values
# In short: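 Measured: growth inhibition of rad50EPP+ yeast. Reference: vehicle-treated controls. Screen uses strains with defined genetic alterations in DNA damage repair or cell cycle control.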
# [4] = NCI Yeast Anticancer Drug Screen. Data for the mgt1 strain (AID 153); details: S. cerevisiae mgt1 mutant growth inhibition, hits give high values
# In short: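 Compounds were applied to mgt1 mutant yeast, and growth was then compared against vehicle-treated control cultures to give percent inhibition.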
# [5] = NCI Yeast Anticancer Drug Screen. Data for the rad50 strain (AID 155);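 further: 0% = growth of vehicle-only cultures of the same strain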; details: S. cerevisiae rad50 strain growth inhibition, hits give high values
# In short: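 Vehicle-treated cultures provide the reference for the growth inhibition reported for compound-exposed, repair-deficient yeast.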
# [6] = NCI Yeast Anticancer Drug Screen. Data for the mec2-1 strain (AID 157); details: S. cerevisiae mec2-1 strain, hits give high values
# In short: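 Compounds were applied to mec2-1 yeast cells. Their growth was then compared with that of vehicle-treated cultures to give growth inhibition.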
# [7] = NCI Yeast Anticancer Drug Screen. Data for the rad14 strain (AID 159);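 further: 0% = growth of vehicle-treated control cultures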; details: S. cerevisiae rad14 strain growth inhibition, hits give high values
# In short: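 Inhibition of growth is reported for a repair-deficient yeast mutant following compound treatment, calculated relative to cultures that received vehicle.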
# [8] = NCI Yeast Anticancer Drug Screen. Data for the sgs1 mgt1 strain (AID 161);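 further: 0% = growth of cultures given vehicle only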; details: S. cerevisiae sgs1 mgt1 strain, hits give high values
# In short: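 This yeast growth screen uses a strain with defined DNA-repair lesions; compound-treated growth is compared with vehicle-treated growth.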
# [9] = NCI Yeast Anticancer Drug Screen. Data for the CLN2oe strain (AID 163);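 further: 0% = growth of vehicle-only control cultures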; details: S. cerevisiae CLN2oe strain, hits give high values
# In short: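 Cells of an engineered yeast line with disturbed cell-cycle regulation are treated with compound. Inhibition of growth is then calculated relative to the vehicle-treated reference.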
# [10] = NCI Yeast Anticancer Drug Screen. Data for the cln2 rad14 strain (AID 165);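 further: 0% = growth equal to vehicle treated cultures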; details: S. cerevisiae cln2 rad14 strain, hits give high values
# In short: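 Strain: cln2 rad14 yeast, altered in cell cycle control and DNA damage repair. Read-out: growth inhibition vs vehicle.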
# [11] = NCI Yeast Anticancer Drug Screen. Data for the bub3 strain (AID 167); details: S. cerevisiae bub3 mutant strain, hits give high values
# In short: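 Mutant yeast screening strain plus compound; vehicle-treated cultures serve as the 0% inhibition reference.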
# [12] = NCI Yeast Anticancer Drug Screen. Data for the wt2 strain (AID 169); details: S. cerevisiae wt2 strain growth inhibition, hits give high values
# In short: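 Growth of compound-treated yeast is measured and expressed as inhibition relative to vehicle-only controls.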
# [13] = NCI Yeast Anticancer Drug Screen. Data for the mlh1 strain (AID 171);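 further: 0% = growth of vehicle-treated control cultures of the same strain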; details: S. cerevisiae mlh1 strain growth inhibition, hits give high values
# In short: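 Test agents were incubated with yeast bearing a defined DNA damage repair or cell cycle control alteration; values are growth inhibition normalised to vehicle-treated cultures.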
# [14] = NCI Yeast Anticancer Drug Screen. Data for the sgs1 strain (AID 173);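 further: 0% = growth of vehicle-only control cultures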; details: S. cerevisiae sgs1 mutant, hits give high values
# In short: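 Strain with an altered DNA repair or cell cycle pathway exposed to compound. Growth then measured. Value = inhibition versus vehicle control.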
# [15] = NCI Yeast Anticancer Drug Screen. Data for the mlh1 rad18 strain (AID 175); details: S. cerevisiae mlh1 rad18 strain growth inhibition, hits give high values
# In short: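 A repair-deficient yeast strain is exposed to test compound, and growth is scored relative to vehicle-treated controls.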
# [16] = NCI Yeast Anticancer Drug Screen. Data for the rad18 strain (AID 177); details: S. cerevisiae rad18 mutant growth inhibition, hits give high values
# In short: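 DNA-repair-defective yeast; compound treatment; growth inhibition scored against vehicle.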
# [17] = at 5.0 µM (retest, dose inferred, filed as 0.5)
# [18] = at 50.0 µM (retest, dose inferred, filed as 5.0)
structure (smiles),measurement,setting,value
c1ccc2cc(NCNc3ccc4ccccc4c3)ccc2c1,growth inhibition,[1]; at 1.2 µM,-3%
same,growth inhibition,[1]; at 3.7 µM,-6%
same,growth inhibition,[1]; at 11.0 µM,-9%
same,growth inhibition,[1]; at 33.0 µM,1%
same,growth inhibition,[1]; at 100.0 µM,24%
same,growth inhibition,[2]; at 1.2 µM,2%
same,growth inhibition,[2]; at 3.7 µM,3%
same,growth inhibition,[2]; at 11.0 µM,6%
same,growth inhibition,[2]; at 33.0 µM,11%
same,growth inhibition,[2]; at 100.0 µM,16%
same,growth inhibition,[3]; at 1.2 µM,0%
same,growth inhibition,[3]; at 3.7 µM,6%
same,growth inhibition,[3]; at 11.0 µM,11%
same,growth inhibition,[3]; at 33.0 µM,26%
same,growth inhibition,[3]; at 100.0 µM,42%
same,growth inhibition,[4]; at 1.2 µM,1%
same,growth inhibition,[4]; at 3.7 µM,0%
same,growth inhibition,[4]; at 11.0 µM,3%
same,growth inhibition,[4]; at 33.0 µM,8%
same,growth inhibition,[4]; at 100.0 µM,12%
same,growth inhibition,[5]; at 1.2 µM,1%
same,growth inhibition,[5]; at 3.7 µM,-5%
same,growth inhibition,[5]; [17],-9%
same,growth inhibition,[5]; at 11.0 µM,5%
same,growth inhibition,[5]; at 33.0 µM,0%
same,growth inhibition,[5]; [18],75% (active)
same,growth inhibition,[5]; at 50.0 µM,95.8% (active)
same,growth inhibition,[5]; at 100.0 µM,22%
same,growth inhibition,[6]; at 1.2 µM,0%
same,growth inhibition,[6]; at 3.7 µM,1%
same,growth inhibition,[6]; [17],8%
same,growth inhibition,[6]; at 11.0 µM,3%
same,growth inhibition,[6]; at 33.0 µM,14%
same,growth inhibition,[6]; [18],46%
same,growth inhibition,[6]; at 50.0 µM,69.8%
same,growth inhibition,[6]; at 100.0 µM,27%
same,growth inhibition,[7]; at 1.2 µM,1%
same,growth inhibition,[7]; at 3.7 µM,1%
same,growth inhibition,[7]; at 11.0 µM,0%
same,growth inhibition,[7]; at 33.0 µM,-13%
same,growth inhibition,[7]; at 100.0 µM,16%
same,growth inhibition,[8]; [17],0%
same,growth inhibition,[8]; [18],46%
same,growth inhibition,[8]; at 50.0 µM,95.3% (active)
same,growth inhibition,[9]; at 1.2 µM,-3%
same,growth inhibition,[9]; at 3.7 µM,-3%
same,growth inhibition,[9]; at 11.0 µM,-6%
same,growth inhibition,[9]; at 33.0 µM,-1%
same,growth inhibition,[9]; at 100.0 µM,6%
same,growth inhibition,[10]; [17],-17%
same,growth inhibition,[10]; [18],-22%
same,growth inhibition,[10]; at 50.0 µM,76.9% (active)
same,growth inhibition,[11]; at 1.2 µM,0%
same,growth inhibition,[11]; at 3.7 µM,6%
same,growth inhibition,[11]; [17],18%
same,growth inhibition,[11]; at 11.0 µM,-22%
same,growth inhibition,[11]; at 33.0 µM,51%
same,growth inhibition,[11]; [18],76% (active)
same,growth inhibition,[11]; at 50.0 µM,94.8% (active)
same,growth inhibition,[11]; at 100.0 µM,55%
same,growth inhibition,[12]; at 1.2 µM,-1%
same,growth inhibition,[12]; at 3.7 µM,1%
same,growth inhibition,[12]; at 11.0 µM,1%
same,growth inhibition,[12]; at 33.0 µM,7%
same,growth inhibition,[12]; at 100.0 µM,12%
same,growth inhibition,[13]; at 1.2 µM,3%
same,growth inhibition,[13]; at 3.7 µM,3%
same,growth inhibition,[13]; at 11.0 µM,4%
same,growth inhibition,[13]; at 33.0 µM,-22%
same,growth inhibition,[13]; at 100.0 µM,15%
same,growth inhibition,[14]; at 1.2 µM,3%
same,growth inhibition,[14]; at 3.7 µM,0%
same,growth inhibition,[14]; at 11.0 µM,1%
same,growth inhibition,[14]; at 33.0 µM,8%
same,growth inhibition,[14]; at 100.0 µM,27%
same,growth inhibition,[15]; [17],12%
same,growth inhibition,[15]; [18],65%
same,growth inhibition,[15]; at 50.0 µM,94.9% (active)
same,growth inhibition,[16]; at 1.2 µM,-5%
same,growth inhibition,[16]; at 3.7 µM,-2%
same,growth inhibition,[16]; at 11.0 µM,-19%
same,growth inhibition,[16]; at 33.0 µM,-9%
same,growth inhibition,[16]; at 100.0 µM,3%
